Compound activity: PubChem BioAssay, National Center for Advancing Translational Sciences (NCATS)
This excerpt belongs to a sample that is enriched for hits.
Tb PYK inh = qHTS of Trypanosoma Brucei Inhibitors; TbPYK enzyme, Kinase-Glo Plus ATP luminescence, 45 min; Potency, µM (titrated, usually from 76.8 µM), inactives show top-dose activity, negative = inhibition, usual class: inhibitors; 0.12% of 410,000 active; AID 624173, 2012; also: potency is read from the fitted curve at half-maximal effect; % is scaled to controls: 0 for no effect and ±100 for the full control effect; nearly all actives have a fitted effect of over 50% in size
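Luminescent Kinase-Glo Plus end-point after 45 min room-temperature reaction of T. brucei pyruvate kinase started with 130 uM ADP (final). Buffer TEA 50 mM pH 7.2 with KCl, MgCl2, BSA, Tween-20; titration-based qHTS with fitted concentration-effect curves.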
Cycloheximide cs = Cycloheximide Counterscreen for Small Molecule Inhibitors of Shiga Toxin; cell reporter, cycloheximide protein synthesis inhibition counterscreen; max response, %; AID 2314, 2010; 12% of 300,000 active; in the data active = max response mostly above about 13%, no sharp cut-off; inactive = mostly below about 14%; also: read at 38.3 µM for the half of the compounds with a filed dose; 0% is about no effect
FBPA Giardia inh = qHTS Assay for Inhibitors of Fructose-1,6-bisphosphate Aldolase from Giardia Lamblia. A8B2U2. purified Giardia FBPA. Potency, µM (series often up to 59.6 µM), without a hit: at the top dose activity, negative = inhibition, actives largely listed as inhibitors. 0.71% of 290,000 active. AID 2451, 2010; also: potency is read from the fitted curve at half-maximal effect; % is scaled to controls: 0 for no effect and ±100 for the full control effect; nearly all actives have a fitted effect of over 55% in size
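40 nM FBPA preincubated 10 min at RT with compound (up to 57.5 uM final), then substrate plus GAPDH/TPI/NAD/arsenate coupling and diaphorase/resazurin added. Fluorescence read after 20 min at RT, 525/598 nm.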
Shiga inhibitor = A qHTS for Small Molecule Inhibitors of Shiga Toxin | Vero cells, Shiga toxin protein synthesis inhibition reporter | inhibition, % at 38.7 µM | 9.2% of 290,000 active | AID 2315, 2010; in the data active = inhibition mostly above about 28%, no sharp cut-off; inactive = mostly below about 43%; also: 0% is about no effect
LmPK inh = qHTS Assay for Inhibitors of Leishmania Mexicana Pyruvate Kinase (LmPK) | Q27686 | purified LmPK, Kinase-Glo ATP luminescence, 1 h | Potency, µM (highest dose often 57.5 µM), for the others: at the top dose activity change, negative = inhibition, hits mostly inhibitors | 0.37% of 290,000 active; also: potency is read from the fitted curve at half-maximal effect; % is scaled to controls: 0 for no effect and ±100 for the full control effect
Target sequence (Q27686 whole entry, looked up): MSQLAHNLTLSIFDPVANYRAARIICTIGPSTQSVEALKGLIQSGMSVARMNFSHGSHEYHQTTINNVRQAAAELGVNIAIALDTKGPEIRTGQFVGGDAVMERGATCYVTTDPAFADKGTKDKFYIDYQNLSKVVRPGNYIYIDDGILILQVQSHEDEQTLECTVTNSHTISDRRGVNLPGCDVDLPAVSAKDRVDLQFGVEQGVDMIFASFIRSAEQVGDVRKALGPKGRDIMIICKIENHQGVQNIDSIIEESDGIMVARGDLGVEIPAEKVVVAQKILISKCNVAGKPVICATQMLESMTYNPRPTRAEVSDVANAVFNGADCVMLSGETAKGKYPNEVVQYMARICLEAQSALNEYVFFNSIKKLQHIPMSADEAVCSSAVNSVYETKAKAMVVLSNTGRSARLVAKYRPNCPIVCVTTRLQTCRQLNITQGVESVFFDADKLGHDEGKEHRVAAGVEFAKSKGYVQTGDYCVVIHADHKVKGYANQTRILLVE
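Purified LmPK (0.1 nM) converted ADP (0.1 mM) to ATP with PEP (0.5 mM) in imidazole buffer pH 7.2 with KCl and MgCl2, 1 h at room temperature. ATP was read by Kinase-Glo luminescence; data normalized to uninhibited and no-enzyme controls.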
Sm TGR block = qHTS Assay for the Inhibitors of Schistosoma Mansoni Peroxiredoxins. Potency, µM (highest dose often 114 µM), inactives show at the top dose activity change, negative = inhibition, hits mostly inhibitors. 3% of 360,000 active. AID 485364, 2010. purified TGR, DTNB reduction, TNB absorbance 405 nm. Schistosoma mansoni thioredoxin glutathione reductase (TGR), Q962Y6; also: potency is read from the fitted curve at half-maximal effect; % is scaled to controls: 0 for no effect and ±100 for the full control effect; nearly all actives have a fitted effect of over 60% in size
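TGR 20 nM + NADPH 100 uM (dispensed conc.), cpd preinc 15 min RT; start with NADPH (500 uM addition) then DTNB (15 mM addition). Kinetic TNB absorbance, 405 nm filter. Four-parameter Hill fit across titration.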
Numbers without * were called inactive; i = inactive; ? = inconclusive; . = no result shown; + = active, no number; [ ] = remark or other dose. Unless noted, calls follow the shape of the dose curve; as a rule, active = well fitted curve in the direction sought with a large enough effect; inconclusive = small, poorly fitted or top-dose-only effect, or another doubt; inactive = no such curve, though single readings can be large; an effect the other way counts as inactive or inconclusive.

SMILES	Tb PYK inh	Cycloheximide cs	FBPA Giardia inh	Shiga inhibitor	LmPK inh	Sm TGR block
COc1ccccc1Cc1nc2ccccc2nc1SCC(=O)Nc1ccccc1C(F)(F)F	2.9%	.	.	.	.	-4.9%
Cn1c(=O)c2c(nc(N3CCOCC3)n2Cc2cccc(Br)c2)n(C)c1=O	1.7%	.	.	.	.	1.9%
COc1ccc(-n2nnc3c(SCC(=O)NCc4ccco4)ncnc32)cc1	-8.3%	19.1*	0.3%	19.9	0.9%	0.0%
O=c1c(Cl)c(Cl)cnn1Cc1ccccc1Cl	1.4%	-13.2	-2.6%	-26.2	0.4%	12.6µM*
O=C(Nc1ccccc1)c1cccc(N2C(=O)C3C4C=CC(C4)C3C2=O)c1 (stereo not drawn)	3.1%	19.0*	.	29.1	-6.1%	56.2%
COc1cc(/C=N/NS(=O)(=O)c2ccc(C)c([N+](=O)[O-])c2)ccc1O	-7.2%	35.7*	11.1%	122.3*	3.8%	-15.8%
CCCc1cc(C(=O)Nc2ccn(Cc3ccc(C)cc3)n2)no1	10.5%	1.0	8.7%	20.9	-4.9%	-2.6%
O=C(CSCC(=O)N1CCCCC1)Nc1nc(-c2ccc(Cl)s2)cs1	4.9%	15.8*	-4.2%	81.3	5.0%	-15.1%
O=C(NCCC(=O)N(CCc1ccccc1)Cc1ccccc1)c1ccc(Br)cc1	4.2%	.	.	.	.	5.6%
Cc1ccc(C(=O)N/N=C\c2cccs2)cn1	3.0%	25.1*	-1.2%	82.2*	-3.3%	1.2%
C[C@@H]1CC(=O)[C@H]2CC(CO)=CCC[C@@H]2[C@@]1(C)CC/C(=C/CO)CO	-4.3%	.	.	.	.	2.4%
N#CCCCS(=O)(=O)c1nnnn1-c1ccc(Br)cc1	.	.	0.3%	.	.	.
CN[C@H](CC(C)C)C(=O)N[C@H]1C(=O)N[C@@H](CC(N)=O)C(=O)N[C@H]2C(=O)N[C@H]3C(=O)N[C@H](C(=O)N[C@H](C(=O)O)c4cc(O)cc(O)c4-c4cc3ccc4O)[C@H](O)c3ccc(c(Cl)c3)Oc3cc2cc(c3O[C@@H]2OC(CO)[C@@H](O)[C@H](O)[C@H]2O[C@H]2C[C@](C)(N)[C@H](O)[C@H](C)O2)Oc2ccc(cc2Cl)[C@H]1O (stereo partly drawn)	2.0%	.	.	.	.	.
COc1ccc(-c2cccc(C3CC=CC4C3C(=O)N(Cc3ccccc3)C4c3ccc(C(F)(F)F)cc3)c2)cc1 (stereo not drawn)	4.3%	0.5	-1.9%	-5.0	2.0%	1.6%
COc1ccc(C#Cc2c(-c3ccccc3)n(C)c3ccccc23)cc1	1.9%	.	.	.	.	.
CCc1ccccc1NC(=O)N1CCN(c2nnc(C)c3c(C)n(-c4ccccc4)nc23)CC1	-0.7%	.	.	.	.	-7.3%
COc1cccc(C(=O)Nc2ncc3c(n2)CC(C)CC3=O)c1 (stereo not drawn)	6.0%	39.7*	13.6%	71.2*	-8.8%	-4.5%
CCOc1ccccc1OCCC(=O)OCC(=O)Nc1c(C)nn(-c2ccccc2)c1C	-1.8%	.	.	.	.	-2.5%
Cc1ccc(-n2ncc3c(SCC(N)=O)ncnc32)cc1C	4.8%	47.7*	16.7%	51.6*	-1.7%	-2.1%
COc1ccc(NC(=O)CC(C)n2nc(C)cc2C)cc1Cl (stereo not drawn)	2.8%	.	.	.	.	-0.5%
Cc1cccc(NS(=O)(=O)c2ccc(Cl)c(C(=O)Nc3ccccc3C)c2)c1	1.6%	.	.	.	.	8.5%
Oc1ccc(-c2nc3ccccn3c2NCc2ccco2)cc1	-6.4%	35.2*	-18.1%	36.9*	-22.9%	-4.1%
O=[N+]([O-])c1ccc(O)c(-c2ccnc3cc(-c4ccccc4)nn23)c1	-0.3%	.	.	.	.	-5.3%
COc1ccc(C2C(=O)N(C3CCC(C)CC3)CC(=O)N2C2CCCC2)cc1OC (stereo not drawn)	4.7%	.	.	.	.	2.8%
COc1ccccc1CNc1ccc(Br)cn1	?	50.3*	-11.2%	99.0*	-0.8%	0.0%
SMILES	Tb PYK inh	Cycloheximide cs	FBPA Giardia inh	Shiga inhibitor	LmPK inh	Sm TGR block
Cc1c([N+](=O)[O-])c(C(=O)N2CCCC2)nn1C	-19.1%	-2.9	9.7%	-14.6	-5.2%	1.1%
N/C(=N\OC(=O)c1ccccc1)c1cccnc1	-8.4%	46.8*	-0.6%	66.0*	?	2.4%
Cc1ccc(-n2c(=O)c3c(cnn3C)n(CC(=O)Nc3cc(C)ccc3C)c2=O)cc1	-0.4%	.	.	.	.	10.8%
O=C(Nc1ccccc1)c1ccc(-c2ccccc2)s1	-4.0%	39.2*	-4.4%	100.3*	-10.2%[11.5 µM]	2.1%
CCC(C(=O)N(C)Cc1ccccc1)n1nc(C)c2sc3ccccc3c2c1=O (stereo not drawn)	-4.3%	.	.	.	.	-5.8%
Cc1ccsc1C1Nc2ccc3ncccc3c2C2=C1C(=O)CC(C)(C)C2 (stereo not drawn)	3.7%	8.4	?	-16.4	1.7%	3.3%
O=C(CSCC(=O)N1CCCCC1)Nc1nc(-c2cccs2)cs1	-7.3%	19.6*	-5.2%	107.6	0.4%	-4.2%
CCc1cc2c(=O)[nH]c(N3CCCC3)nc2s1	-9.8%	27.8*	-6.9%	+	-3.8%	-10.8%
COCCNC(=O)c1ccccc1N(Cc1ccccc1)S(=O)(=O)c1ccc(C)cc1	1.6%	-3.0	?	-12.4	0.8%	6.5%
CCOC(=O)C1CCCN(S(=O)(=O)c2ccc(N3CCCCS3(=O)=O)cc2)C1 (stereo not drawn)	-4.6%	.	.	.	.	45.1%
Cc1ccc(C)c(/C=C/C(=O)c2ccccc(=O)c2O)c1	-0.5%	111.1*	?	52.2*	-2.1%	12.6µM*
Cc1ccc(NC(=O)CNC(=O)c2ccco2)c(Cl)c1	10.1%	24.5*	4.4%	46.7*	-2.6%	6.9%
O=[N+]([O-])c1ccc(-c2[se]c3ccccc3c2I)cc1	.	33.4	-0.4%	i	.	.
Clc1ccc(N/N=C/c2ccncc2)cc1Cl	-3.7%	37.9*	6.8%	60.2*	0.9%	-3.5%
Cn1c(C(=O)N2CCN(C(=O)c3ccco3)CC2)cc2c(=O)n3ccccc3nc21	-1.9%	-2.3	-6.7%	10.8	0.7%	44.7µM*
Cc1ccnc(NCc2cccc3ccccc23)c1	-2.2%	10.8	?	-1.0	-1.5%	-23.4%
CC(=O)Nc1cccc(OCC(=O)Nc2sccc2C(N)=O)c1	-6.6%	48.8*	-4.3%	69.5*	-8.8%	1.7%
Cc1ccccc1NCc1ccc([N+](=O)[O-])s1	-2.6%	14.0*	-28.5%	-1.1	-11.1%	-6.5%
CC(=O)Nc1cccc(C(=O)/C=C/c2ccc(N(C)C)cc2)c1	1.7%	41.9*	-12.8%	76.0*	2.8%	-10.4%
CC(C)CNC(=O)C(=O)Nc1c2c(nn1-c1ccccc1)CS(=O)(=O)C2	1.7%	.	.	.	.	-2.1%
O=Cc1c(N2CCN(c3ccccc3)CC2)nc2ccccn2c1=O	2.3%	31.3*	3.0%	54.1*	0.9%	-3.2%
